According to the supplement of paper PMC12645437, “Orthogonal IMiD-Degron Pairs Induce Selective Protein Degradation in Cells” (ACS Chemical Biology, 2025):
In all, about 8,300 sequences were measured (“log2 fold change of degron read counts, EGFP-low vs EGFP+ sorted cells (limma voom), compound-induced degradation”: median about -1.1, highest 2% from about 3.2 on). The sample holds the highest values, similar sequences and a random draw of the others, so the mix is not that of the screen.

Biological target: T1, CRBN, Q96SW2
T1 chain: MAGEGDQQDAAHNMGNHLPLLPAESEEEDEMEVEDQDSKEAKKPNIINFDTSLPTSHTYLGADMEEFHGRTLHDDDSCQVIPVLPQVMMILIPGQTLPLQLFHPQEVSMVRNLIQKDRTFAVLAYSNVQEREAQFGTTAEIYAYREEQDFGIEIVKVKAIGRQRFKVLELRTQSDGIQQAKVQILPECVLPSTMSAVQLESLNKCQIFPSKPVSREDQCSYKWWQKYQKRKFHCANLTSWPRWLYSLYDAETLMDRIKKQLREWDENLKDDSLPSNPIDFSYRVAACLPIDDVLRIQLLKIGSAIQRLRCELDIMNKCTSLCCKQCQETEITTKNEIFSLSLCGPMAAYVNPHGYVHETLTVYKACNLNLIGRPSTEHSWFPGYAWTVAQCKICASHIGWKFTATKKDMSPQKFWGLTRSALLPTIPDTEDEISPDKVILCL
Test: log2 fold change of degron read counts, EGFP-low vs EGFP+ sorted cells (limma voom), compound-induced degradation; higher = more compound-induced degradation of the degron-EGFP fusion; degrons are variants of IKZF1/3 zinc finger 2; compound dose not given here
Details: Jurkat, 18 h
Experimental: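 Pooled library of 8380 IKZF3 ZF2 degron mutants (positions 146-167 varied within the IKZF3 130-189 degron; only the varied core is printed, flanks not printed) fused to EGFP with IRES-mCherry, lentivirally expressed in Jurkat cells. mCherry+ cells were treated with one IMiD compound for 18 h (dose not stated) and FACS-sorted into EGFP-low and EGFP+ populations. Degron sequences were counted by NGS, and log2FC (EGFP-low vs EGFP+) was estimated by limma voom over 3 biological replicates.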

[1] = compound: compound 19 (5-tert-butyl-thalidomide)
[2] = compound: compound 22 (5-morpholino-thalidomide)
[3] = compound: compound 33 (diphenyl IMiD analogue)
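Also: pooled lentiviral library of zinc finger degron-EGFP fusions in mCherry-positive Jurkat cells, FACS-sorted after compound exposure, with degron abundance counted by next-generation sequencing.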

Sequence | log2 fold change of degron read counts [1] | log2 fold change of degron read counts [2] | log2 fold change of degron read counts [3] | log2 fold change of degron read counts (compound: thalidomide)
FYCNICGAFFTQKGNLLRHIKL [46F_47Y_49N_50I_52G_53A_54F_55F_67L_, Q9UKT9] | 1.22 | 1.41 | 0.651 | -0.835
FYCEQCGAEFTQKGNLLRHIKL [46F_47Y_49E_50Q_52G_53A_54E_55F_67L_, Q9UKT9] | -0.252 | -0.709 | -0.311 | -2.41
FHCPQCGACFTQKGNLLRHIKL [46F_47H_49P_50Q_52G_53A_54C_55F_67L_, Q9UKT9] | -0.735 | -0.785 | 0.174 | -1.82
FKCPVCGAAFTQKGNLLRHIKL [46F_47K_49P_50V_52G_53A_54A_55F_67L_, Q9UKT9] | 1.7 | -0.2 | -1.11 | 0.798
FECEICGHPFTQKGNLLRHIKL [46F_47E_49E_50I_52G_53H_54P_55F_67L_, Q9UKT9] | -2.97 | -3.81 | -1.95 | -1.68
FWCPICGHKFTQKGNLLRHIKL [46F_47W_49P_50I_52G_53H_54K_55F_67L_, Q9UKT9] | -0.246 | -0.231 | -0.673 | -0.717
FFCPICGRWFTQKGNLLRHIKL [46F_47F_49P_50I_52G_53R_54W_55F_67L_, Q9UKT9] | 1.04 | 1 | -0.146 | -0.692
FVCEICGHPFTQKGNLLRHIKL [46F_47V_49E_50I_52G_53H_54P_55F_67L_, Q9UKT9] | -1.95 | -1.66 | -1.45 | -0.105
FNCEICGACFTQKGNLLRHIKL [46F_47N_49E_50I_52G_53A_54C_55F_67L_, Q9UKT9] | 2.72 | 0.812 | 0.513 | 0.0996
FICEICGACFTQKGNLLRHIKL [46F_47I_49E_50I_52G_53A_54C_55F_67L_, Q9UKT9] | -0.122 | 2.02 | 2.45 | 2.64
FWCEICGACFTQKGNLLRHIKL [46F_47W_49E_50I_52G_53A_54C_55F_67L_, Q9UKT9] | 3.85 | 3.79 | 2.77 | 1.16
FFCEICGACFTQKGNLLRHIKL [46F_47F_49E_50I_52G_53A_54C_55F_67L_, Q9UKT9] | 3.78 | 3.84 | 2.33 | 1.61
FACEICGACFTQKGNLLRHIKL [46F_47A_49E_50I_52G_53A_54C_55F_67L_, Q9UKT9] | 3.71 | 2.6 | 1.54 | 0.745
FHCEICGACFTQKGNLLRHIKL [46F_47H_49E_50I_52G_53A_54C_55F_67L_, Q9UKT9] | 2.97 | 2.54 | 1.42 | 0.134
FLCEICGACFTQKGNLLRHIKL [46F_47L_49E_50I_52G_53A_54C_55F_67L_, Q9UKT9] | 1.19 | -0.209 | 1.6 | 1.57
FECNQCGHIFTQKGNLLRHIKL [46F_47E_49N_50Q_52G_53H_54I_55F_67L_, Q9UKT9] | -3.19 | -3.02 | -3.5 | -3.26

Sequence | log2 fold change of degron read counts [1] | log2 fold change of degron read counts [2] | log2 fold change of degron read counts [3] | log2 fold change of degron read counts (compound: thalidomide)
FVCEICGRMFTQKGNLLRHIKL [46F_47V_49E_50I_52G_53R_54M_55F_67L_, Q9UKT9] | -2.37 | -1.56 | -0.324 | -0.297
FHCEICGHNFTQKGNLLRHIKL [46F_47H_49E_50I_52G_53H_54N_55F_67L_, Q9UKT9] | -2.97 | -3.92 | -2.88 | -3.29
FECNICGAHFTQKGNLLRHIKL [46F_47E_49N_50I_52G_53A_54H_55F_67L_, Q9UKT9] | -1.95 | -2.29 | 0.157 | 0.612
FQCEICGAQFTQKGNLLRHIKL [46F_47Q_49E_50I_52G_53A_54Q_55F_67L_, Q9UKT9] | 0.962 | 2.24 | 2.41 | 3.56
FICEICGAQFTQKGNLLRHIKL [46F_47I_49E_50I_52G_53A_54Q_55F_67L_, Q9UKT9] | 0.506 | 2.86 | 3.06 | 3.16
FECEICGAQFTQKGNLLRHIKL [46F_47E_49E_50I_52G_53A_54Q_55F_67L_, Q9UKT9] | -0.353 | -0.866 | 1.45 | 2.5
FHCEICGAQFTQKGNLLRHIKL [46F_47H_49E_50I_52G_53A_54Q_55F_67L_, Q9UKT9] | 2.66 | 2.64 | 2 | 0.968
FTCEICGAQFTQKGNLLRHIKL [46F_47T_49E_50I_52G_53A_54Q_55F_67L_, Q9UKT9] | 0.557 | 1.85 | 2.25 | 2.92
FRCEICGAQFTQKGNLLRHIKL [46F_47R_49E_50I_52G_53A_54Q_55F_67L_, Q9UKT9] | 0.162 | 0.149 | 1.38 | 1.94
FMCEICGAQFTQKGNLLRHIKL [46F_47M_49E_50I_52G_53A_54Q_55F_67L_, Q9UKT9] | 0.486 | 0.824 | 2.7 | 1.97
FYCEICGAQFTQKGNLLRHIKL [46F_47Y_49E_50I_52G_53A_54Q_55F_67L_, Q9UKT9] | 3.6 | 3.55 | 3.13 | 2.12
FWCEICGAQFTQKGNLLRHIKL [46F_47W_49E_50I_52G_53A_54Q_55F_67L_, Q9UKT9] | 3.54 | 3.93 | 2.7 | 2.04
FDCEICGAQFTQKGNLLRHIKL [46F_47D_49E_50I_52G_53A_54Q_55F_67L_, Q9UKT9] | 2.04 | 0.951 | -0.0023 | 1.29
FFCEICGAQFTQKGNLLRHIKL [46F_47F_49E_50I_52G_53A_54Q_55F_67L_, Q9UKT9] | 3.67 | 3.67 | 2.56 | 1.93
FLCEICGAQFTQKGNLLRHIKL [46F_47L_49E_50I_52G_53A_54Q_55F_67L_, Q9UKT9] | 1.29 | -0.49 | 1.79 | 2.07
